# L3MBTL1 inh: blocks human L3MBTL1; AlphaScreen L3MBTL1–H3K9me1 peptide binding; Potency, µM (titrated, usually from 57.1 µM), for the others: at the top dose activity, negative = inhibition, hits mostly inhibitors; 230,000 tested, 0.66% active; AID 485360; also: % is scaled to controls: 0 for no effect and ±100 for the full control effect; nearly all actives have a fitted effect of over 60% in size
#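 L3MBTL1 50 nM + b-AHA-H3(1-15)K9me1 75 nM, 30 min RT; compound added, 30 min RT; streptavidin donor/Ni-chelate acceptor beads 10 ug/mL each final, 30 min RT dark; AlphaScreen read.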
# G9a inh: blocks human histone lysine methyltransferase G9a | G9a H3K9 monomethylation, AlphaScreen, 2 h | AID 504332 | 350,000 tested, 8.8% active | Potency, µM (highest dose often 102 µM), without a hit: at the highest dose activity, negative = inhibition, actives largely listed as inhibitors | Q96KQ7; also: % is scaled to controls: 0 for no effect and ±100 for the full control effect; nearly all actives have a fitted effect of over 75% in size
# Target sequence (Q96KQ7 913-1193 limits assumed): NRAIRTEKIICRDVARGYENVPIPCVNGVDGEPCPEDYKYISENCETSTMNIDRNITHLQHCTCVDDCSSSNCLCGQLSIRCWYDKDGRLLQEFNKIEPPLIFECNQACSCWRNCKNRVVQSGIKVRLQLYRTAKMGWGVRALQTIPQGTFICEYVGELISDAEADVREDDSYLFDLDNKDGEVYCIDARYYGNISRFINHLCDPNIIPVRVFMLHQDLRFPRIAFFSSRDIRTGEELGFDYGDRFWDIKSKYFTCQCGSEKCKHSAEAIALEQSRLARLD
#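 Methyltransferase reactions run at room temperature for 2 h (20 nM enzyme, 500 nM biotin-H3K9 peptide, 20 uM SAM) after a 15 min compound preincubation; product detected by AlphaScreen beads and anti-H3K9me1 antibody.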
# BAZ2B block: BAZ2B (human) inhibition. Q9UIF8. AlphaScreen BAZ2B-H3K14Ac peptide displacement. AID 504333. 360,000 tested, 4.4% active. Potency, µM (series often up to 114 µM), without a hit: at the highest dose activity change, negative = inhibition, hits mostly inhibitors; also: % is scaled to controls: 0 for no effect and ±100 for the full control effect; nearly all actives have a fitted effect of over 60% in size
#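 AlphaScreen displacement of biotin-H3(5-23)K14Ac peptide (50 nM final) from BAZ2B (50 nM final) in PBS pH 7.4, 0.01% Tween-20; complex preformed 30 min RT, then compounds (top 110 uM) 30 min RT, beads 20 min dark.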
# JMJD2A Tudor inh: inhibitors of human JMJD2A Tudor domain. O75164. AlphaScreen JMJD2A-Tudor / H3K4me3 peptide binding. Potency, µM (highest dose often 114 µM), inactives show at the highest dose activity change, negative = inhibition, actives largely listed as inhibitors. 390,000 tested, 4.4% active; also: % is scaled to controls: 0 for no effect and ±100 for the full control effect; nearly all actives have a fitted effect of over 50% in size
# HP1b binding inh: inhibitors of HP1-beta chromodomain binding to methylated histone tails; P83916; AlphaScreen HP1-beta / biotin-H3K9me3 peptide binding; AID 540317; 390,000 tested, 0.56% active; Potency, µM (doses to about 114 µM), for inactives: at the highest dose activity change, negative = inhibition, actives largely listed as inhibitors; also: nearly all actives have a fitted effect of over 70% in size
# Target sequence (P83916 whole entry, looked up): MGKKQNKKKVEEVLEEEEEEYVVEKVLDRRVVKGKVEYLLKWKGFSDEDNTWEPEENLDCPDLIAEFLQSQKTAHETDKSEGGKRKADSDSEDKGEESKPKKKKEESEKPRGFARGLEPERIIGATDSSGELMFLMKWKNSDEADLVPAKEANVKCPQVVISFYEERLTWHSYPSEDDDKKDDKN
#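 Compound inhibition of the preformed complex between 50 nM HP1-beta and 50 nM biotinylated H3K9me3 peptide was read by AlphaScreen. Buffer was PBS pH 7.4 with 0.01% Tween-20. Incubations ran 30 min at room temperature, with 10 ug/mL donor/acceptor beads.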
# Starred values were filed as active, the others as inactive; ? = inconclusive; / = not tested or not shown; [ ] = dose if it differs, or a comment. Hits are enriched below; roughly 11% of the tested compounds scored in any of these assays. Calls follow the shape of the dose curve; as a rule, active = well fitted inhibition curve with a large enough effect; inconclusive = small, poorly fitted or top-dose-only effect; inactive = no such curve, though single readings can be large or run the other way. Potency is read from the fitted curve at half-maximal effect.
SMILES,L3MBTL1 inh,G9a inh,BAZ2B block,JMJD2A Tudor inh,HP1b binding inh
Cc1cc(C)c2c(=O)n(CC(=O)Nc3ccc(Br)c(C)c3)sc2n1,2.8%,0.316µM*,?,2.51µM*,?
COc1ccccc1NC(=O)CSc1ccc(-c2ccccn2)nn1,/,3.4%,3.16µM*,3.55µM*,22.8%
NC(=O)CC(NC(=O)c1ccccc1)c1ccc(NCc2ccc(F)c(F)c2)c([N+](=O)[O-])c1 (stereo not given),-1.7%,70.8µM*,?,?,3.2%
Cc1cc(C(=O)O)ccc1-c1ccc(/C=C2\SC(=O)N(CC(=O)Nc3ccc4c(c3)OCO4)C2=O)o1,/,-1.5%[0.501 µM],17.8µM*,/,/
COc1ccc(CN2CCN(Cc3ccc(C(F)(F)F)cc3)CC2)c(OC)c1,/,39.8µM*,25.1µM*,5.62µM*,?
CC(=O)C1=C(O)C(=O)N(CCCn2ccnc2)C1c1ccc(Br)cc1 (stereo not given),6.6%,?,?,-18.1%,23.9%
Cc1ccc(-c2csc(NCCn3c(-c4ccncc4)nc4cc(C(F)(F)F)ccc43)n2)cc1,-8.3%,/,/,-33.6%,19.7%
Cc1cccc(NC(=O)N2CC=C(c3c[nH]c4ccccc34)CC2)c1C,/,?,?,?,-17.9%
CCOc1ccc(C(=O)N2CCc3cc(OC)c(OC)cc3C2COc2ccc3c(C)cc(=O)oc3c2)cc1OCC (stereo not given),/,3.0%[59 µM],0.0%,-16.7%,0.9%
CCOC(=O)c1c(C)[nH]c(C)c1S(=O)(=O)NCC(=O)N1CCN(c2cccc(C)c2)C(C)C1 (stereo not given),/,-27.1%[59 µM],-16.5%,?,-16.1%
CCOc1c(O)ccc(/C=C2\SC(=S)NC2=O)c1[N+](=O)[O-],?,14.1µM*,39.8µM*,?,?
COc1ccc(Nc2cccc3ccccc23)cc1,-12.4%,22.6%[2.33 µM],?,56.2µM*,?
O=C(CCN1CCCCCC1)Nc1ccccc1F,/,/,/,-6.0%,23.5%
Cc1ccc(NC(=O)CSc2ncc3ccccn23)cc1C,-1.4%,?,?,-22.4%,29.5%
COc1ccccc1N1CCN(C(=O)Cn2ncc3c2-c2cc(C)ccc2OC3)CC1,/,0.2%[59 µM],-18.7%,-20.4%,12.3%
CC1(C)Cc2c(c(N3CCOCC3)nc3sc(C(=O)Nc4cccc(Cl)c4)c(N)c23)CO1,/,79.4µM*,-8.4%[57.1 µM],-7.6%,42.4%
Nc1c(C(=O)Nc2ccc(OC(F)(F)F)cc2)nnn1Cc1ccccc1,/,1.1%[59 µM],-8.1%,2.6%,37.7%
O=C(Nc1ccccc1N1CCCC1)C1CCN(S(=O)(=O)c2ccccc2)CC1,-9.0%,50.1µM*,-38.5%,?,-7.6%
O=c1[nH]c2ccc(S(=O)(=O)Nc3cc(Cl)ccc3O)cc2o1,/,3.16µM*,39.8µM*,?,-4.4%
O=C(C1CCN(S(=O)(=O)c2cnc[nH]2)CC1)N(CCc1ccccc1)Cc1ccccc1,/,-31.8%,0.5%,-8.0%,32.8%
COc1ccc(-n2cc(C(=O)N(CCN(C)C)Cc3ccccc3)c3ccccc3c2=O)cc1,/,-40.8%[59 µM],-33.5%,?,29.4%
COc1cc(CCC(=O)Nc2cccc(C(F)(F)F)c2)cc(OC)c1OC,9.0%,44.7µM*,-0.5%,-0.7%,5.4%
CCN(CC)C(=O)Cn1cc(SCC(=O)Nc2cccc(C)c2)c2ccccc21,/,-12.2%[59 µM],-10.2%,-5.9%,29.6%
CC(=O)Oc1ccc2nonc2c1OC(C)=O,/,/,/,?,20µM*
CCCC(=O)Nc1cc(C)c(NC(=O)c2ccco2)cn1,-3.9%,/,-3.5%,-15.9%,-0.2%
SMILES,L3MBTL1 inh,G9a inh,BAZ2B block,JMJD2A Tudor inh,HP1b binding inh
OCCNc1nc(Nc2ccc(Cl)cc2)nc(N2CCCC2)n1,/,/,/,-14.8%,28.5%
O=C(CSc1ncnc2sc3c(c12)CCCC3)c1ccco1,-4.3%,34.3%[59 µM],12.4%,-31.1%,44.6%
CCCCc1ccc(CC(=O)Nc2cc(S(=O)(=O)N3CCOCC3)ccc2O)cc1,-4.3%,?,-34.9%,-32.1%,-26.4%
CCN(CC)S(=O)(=O)c1cccc(-c2n[nH]c(=S)n2/N=C/c2ccc(OC)cc2)c1,-14.5%,?,-3.7%,?,-12.6%
OC(COC(c1ccc(F)cc1)c1ccc(F)cc1)CN1CCCC(C(F)(F)F)C1 (stereo not given),/,11.2µM*,50.1µM*,3.55µM*,?
Cc1ccc(NC(=O)CN(C)CC(=O)Nc2ccc(F)c(Cl)c2)cc1,?,31.6µM*,50.1µM*,14.1µM*,?
CCN1C(=O)CC(Sc2ccccc2C(=O)O)C1=O (stereo not given),/,?,?,-13.2%,17.1%
O=C1CCc2cc(S(=O)(=O)NC(C(=O)Nc3ccc(F)cc3)c3ccccc3)ccc2N1 (stereo not given),/,1.4%[59 µM],-17.6%,-9.1%,?
COc1cc(Cl)c(C)cc1Nc1nc2ccccc2c2nnc(C)n12,/,6.8%[59 µM],16.2%,-3.8%,77.5%
CC1(C)Cc2c(c(N3CCOCC3)nc3sc(C(=O)Nc4ccccc4)c(N)c23)CO1,/,28.2µM*,-15.8%,-13.7%,46.3%
COc1cc(OC)cc(-c2nc3nc(C)c(CCC(=O)Nc4ccc(F)cc4F)c(C)n3n2)c1,/,-31.1%[59 µM],-18.8%,-19.9%,28.2%
CCCNC(=O)Cn1c(SCc2ccccc2C)nc2ccncc21,/,/,/,-13.1%[57.1 µM],18.9%[57 µM]
C#CCOCCOCCOCCNc1nc(N2CCN(C(=O)[C@H](CCCCN)n3cc(CN)nn3)CC2)nc(N2CCN(C(=O)[C@H](CC(N)=O)n3cc(C(N)[C@H](C)CC)nn3)CC2)n1 (stereo not given in full),-8.5%,/,/,39.8µM*,14.9%
CCOc1cc(C=O)cc(N=Nc2cccc([N+](=O)[O-])c2)c1O,-15.5%,44.7µM*,25.1µM*,?,?
CN(C)c1ccc(CNCCC2CCOC(C)(C)C2)cc1 (stereo not given),/,44.7µM*,?,/,/
COc1ccc(C2C(=O)N(C3CCC(C)CC3)CC(=O)N2CCC2=CCCCC2)cc1OC (stereo not given),/,-9.2%[59 µM],-11.5%,-17.1%,49.2%
COc1ccc(-c2noc3c2-c2nc(-c4cccc(C)c4)sc2CC3)cc1,-1.8%,/,-4.9%,-9.1%,45.3%
COc1ccc(CCNC(=O)CC2Oc3ccc(Cl)cc3NC2=O)cc1OC (stereo not given),/,79.4µM*,-23.4%,-19.7%,33.6%
c1ccc(CN2CCN(c3nc4ccccc4n4cnnc34)CC2)cc1,-3.3%,50.1µM*,-10.4%,-28.3%,13.1%
O=C(NCCS(=O)(=O)NC1CCCC1)c1ccccc1,3.1%,-39.7%,10.6%,-11.1%,16.6%
Cc1ccc(C(=O)N/C(=C/c2ccco2)C(=O)N2CCC(C)CC2)cc1,/,17.8µM*,-16.5%,-25.0%,3.2%
CC(=O)N1CCN(c2csc3ccc(Cl)cc3c2=O)CC1,/,-8.9%[59 µM],-18.7%,-23.6%,17.8%[57 µM]
O=C(CN1CC(=O)Nc2ccccc21)Nc1ccc(F)c(F)c1,/,8.91µM*,-0.6%,-4.8%,51.2%

# Screening results: PubChem BioAssay, National Center for Advancing Translational Sciences (NCATS)
